Data taken from PubChem BioAssay (NCATS).
Results filed as inconclusive are left out. The source made the active and inactive calls. Calls come from the whole dose curve; as a rule, active = well fitted curve in the direction sought with a large enough effect; inconclusive = small, poorly fitted or top-dose-only effect, or another doubt; inactive = no such curve, though single readings can be large; an effect the other way counts as inactive or inconclusive.

Columns and labels:
[1] = qHTS of pediatric cancer cell lines to identify multiple opportunities for drug repurposing: Primary screen for Rh30 cells (AID 1347107); note: series mostly up to about 46 µM; nearly all actives have a fitted effect of over 75% in size
Procedure, shortened: (§1)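 Cells (500-1,000/well) rested 5 h, then received compounds for 48 h; metabolically active cells were measured by CellTiter-Glo luminescence. Final concentrations spanned up to 46 µM (MIPE, 11-point) or 0.59 nM-46 µM (NPC, 8-point) in primary screens, 11-point in follow-ups.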

[2] = qHTS of pediatric cancer cell lines to identify multiple opportunities for drug repurposing: Primary screen for Rh41 cells (AID 1347108); note: nearly all actives have a fitted effect of over 70% in size; note: potency is the fitted concentration of half-maximal effect
Procedure, shortened: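 Primary screen of approved and investigational compounds on cells in growth media at 37 degrees C, 5% CO2. MIPE set at 11-point and NPC set at 8-point dilutions; viability scored by ATP-based luminescence at 48 hours.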

[3] = qHTS of pediatric cancer cell lines to identify multiple opportunities for drug repurposing: Confirmatory screen for A673 cells (AID 1347110);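 note: cells exposed to compound for 48 h before the viability read; nearly all actives have a fitted effect of over 65% in size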; note: potency is the fitted concentration of half-maximal effect
Procedure, shortened: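 Viability was read as ATP luminescence (CellTiter-Glo) after 48 h of compound exposure at 37 C in A673 cells seeded at 500-1,000/well. Titrations reached 46 uM final, with 11 points in the confirmatory screen. Concentration-response curves were fitted directly.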

[4] = qHTS of pediatric cancer cell lines to identify multiple opportunities for drug repurposing: Confirmatory screen for SK-N-MC cells (AID 1347111);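 note: cells exposed to compound for 48 h before the readout; nearly all actives have a fitted effect of over 70% in size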; note: potency is the fitted concentration of half-maximal effect
Procedure, shortened: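 Seed 500-1,000 cells/well; rest 5 h at 37 degrees C. Pin-transfer compounds, 11-point titration. Incubate 48 h. Add CellTiter-Glo, 15 min RT, read luminescence.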

[5] = qHTS of pediatric cancer cell lines to identify multiple opportunities for drug repurposing: Confirmatory screen for BT-12 cells (AID 1347112); note: nearly all actives have a fitted effect of over 55% in size; note: potency is the fitted concentration of half-maximal effect
Procedure, shortened: as §1

[6] = qHTS of pediatric cancer cell lines to identify multiple opportunities for drug repurposing: Confirmatory screen for DAOY cells (AID 1347114); note: nearly all actives have a fitted effect of over 65% in size
Procedure, shortened: (§2)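 Viability measured as metabolically active cells via CellTiter-Glo luminescence following 48 hours of compound exposure, 11-point dilutions in confirmatory testing. 500-1,000 cells/well plated 5 hours before dosing; controls were DMSO and 2.3 µM bortezomib.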

[7] = qHTS of pediatric cancer cell lines to identify multiple opportunities for drug repurposing: Confirmatory screen for NB-EBc1 cells (AID 1347115);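 note: cells exposed to compound for 48 h before the viability read; nearly all actives have a fitted effect of over 45% in size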
Procedure, shortened: as §1

[8] = qHTS of pediatric cancer cell lines to identify multiple opportunities for drug repurposing: Confirmatory screen for SJ-GBM2 cells (AID 1347116); note: nearly all actives have a fitted effect of over 60% in size
Procedure, shortened: as §2

[9] = qHTS of pediatric cancer cell lines to identify multiple opportunities for drug repurposing: Confirmatory screen for BT-37 cells (AID 1347117); note: nearly all actives have a fitted effect of over 55% in size
Procedure, shortened: as §1

[10] = qHTS of pediatric cancer cell lines to identify multiple opportunities for drug repurposing: Confirmatory screen for TC32 cells (AID 1347118);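 note: cells exposed to compound for 48 h before the read; nearly all actives have a fitted effect of over 65% in size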; note: potency is the fitted concentration of half-maximal effect
Procedure, shortened: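 qHTS, TC32, 48 h drug treatment, CellTiter-Glo luminescence as a proxy for metabolically active cells; primary top concentration 46 µM (MIPE 11-pt, NPC 8-pt); confirmatory 11-pt.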

[11] = qHTS of pediatric cancer cell lines to identify multiple opportunities for drug repurposing: Confirmatory screen for MG 63 (6-TG R) cells (AID 1347119); note: nearly all actives have a fitted effect of over 55% in size
Procedure, shortened: as §1

[12] = qHTS of pediatric cancer cell lines to identify multiple opportunities for drug repurposing: Confirmatory screen for Rh41 cells (AID 1347123); note: nearly all actives have a fitted effect of over 60% in size; note: potency is the fitted concentration of half-maximal effect
Procedure, shortened: as §1

[13] = qHTS of pediatric cancer cell lines to identify multiple opportunities for drug repurposing: Confirmatory screen for RD cells (AID 1347124);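 note: cells exposed to compound for 48 h before viability readout; nearly all actives have a fitted effect of over 65% in size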
Procedure, shortened: as §1

[14] = qHTS of pediatric cancer cell lines to identify multiple opportunities for drug repurposing: Confirmatory screen for Rh18 cells (AID 1347125); note: nearly all actives have a fitted effect of over 55% in size
Procedure, shortened: as §1

[15] = qHTS of pediatric cancer cell lines to identify multiple opportunities for drug repurposing: Confirmatory screen for OHS-50 cells (AID 1347128)
Procedure, shortened: as §1

[16] = qHTS of pediatric cancer cell lines to identify multiple opportunities for drug repurposing: Confirmatory screen for LAN-5 cells (AID 1347113); note: nearly all actives have a fitted effect of over 65% in size
Procedure, shortened: as §1

[17] = qHTS of pediatric cancer cell lines to identify multiple opportunities for drug repurposing: Confirmatory screen for Rh30 cells (AID 1347126); note: nearly all actives have a fitted effect of over 55% in size
Procedure, shortened: as §1

Measured: Potency

NC(CO)(CO)CO
active: [4] 8.27 µM | [10] 11.7 µM
inactive: [1] | [2] | [3] | [5] | [6] | [7] | [8] | [9] | [11] | [12] | [13] | [14] | [15]

CCCCC(=O)O[C@]1(C(=O)CO)CC[C@H]2[C@@H]3CCC4=CC(=O)CC[C@]4(C)[C@H]3[C@@H](O)C[C@@]21C
inactive: [1] | [2] | [3] | [16] | [6] | [7] | [14] | [17] | [15]

CC(O)(P(=O)(O)O)P(=O)(O)O
inactive: [1] | [2]

C=C1C[C@H]2[C@@H]3C=C(C)C4=CC(=O)CC[C@]4(C)[C@H]3CC[C@]2(C)[C@@]1(OC(C)=O)C(C)=O
active: [4] 2.61 µM | [10] 6.57 µM
inactive: [1] | [2] | [16] | [7] | [8] | [9] | [11] | [13] | [14] | [17] | [15]

C#C[C@]1(OC(C)=O)CC[C@H]2[C@@H]3CCC4=C[C@@H](OC(C)=O)CC[C@@H]4[C@H]3CC[C@@]21C
inactive: [1] | [2]

CCOc1ccc2nc3cc(N)ccc3c(N)c2c1
inactive: [1] | [11] | [14] | [15]
active: [2] 18.8 µM | [3] 18.5 µM | [5] 16.5 µM | [10] 2.61 µM | [12] 14.7 µM

CN1CCCC(CC2c3ccccc3Sc3ccccc32)C1 (configuration not stated)
inactive: [1] | [2]

CCC(C(=O)OCCN(CC)CC)c1ccccc1 (configuration not stated)
inactive: [1] | [2] | [5] | [16] | [6] | [7] | [8] | [9] | [11] | [12] | [13] | [14] | [17]
active: [4] 13.1 µM | [10] 10.4 µM

C[C@]12CCC(=O)C=C1CC[C@H]1[C@@H]3CC[C@](O)(C(=O)CO)[C@@]3(C)C[C@H](O)[C@@]12F
inactive: [1] | [2] | [3] | [16] | [6] | [7] | [8] | [9] | [11] | [12] | [13] | [14] | [15]

CC(=O)OCC(=O)[C@@]1(O)CC[C@H]2[C@@H]3CCC4=CC(=O)C=C[C@]4(C)[C@H]3[C@@H](O)C[C@@]21C
inactive: [1] | [2] | [3] | [4] | [5] | [6] | [7] | [8] | [10] | [11] | [12] | [13] | [14] | [17] | [15]

C[C@H]1C[C@H]2[C@@H]3CCC4=CC(=O)C=C[C@]4(C)[C@@]3(Cl)[C@@H](O)C[C@]2(C)[C@@]1(O)C(=O)CO
active: [3] 18.5 µM
inactive: [1] | [2] | [4] | [5] | [16] | [6] | [7] | [8] | [9] | [10] | [11] | [13] | [14] | [17] | [15]

CCN(CCCCOC(=O)c1ccc(OC)c(OC)c1)C(C)Cc1ccc(OC)cc1 (configuration not stated)
inactive: [1] | [2]

CC1(C)O[C@@H]2C[C@H]3[C@@H]4CCC5=CC(=O)CC[C@]5(C)[C@@]4(F)[C@@H](O)C[C@]3(C)[C@]2(C(=O)CCl)O1
inactive: [1] | [2] | [3] | [5] | [6] | [7] | [8] | [9] | [10] | [13] | [14] | [17] | [15]

NC(=O)CC[C@@H]1NC(=O)[C@H](Cc2ccccc2)NC(=O)[C@H](Cc2ccc(O)cc2)NC(=O)CCSSC[C@@H](C(=O)N2CCC[C@H]2C(=O)N[C@@H](CCCN=C(N)N)C(=O)NCC(N)=O)NC(=O)[C@H](CC(N)=O)NC1=O
inactive: [1] | [2] | [3] | [4] | [5] | [16] | [6] | [7] | [8] | [9] | [10] | [12] | [14] | [17] | [15]

CC(=O)OCC(=O)[C@@]1(O)[C@H](C)C[C@H]2[C@@H]3CCC4=CC(=O)C=C[C@]4(C)[C@@]3(F)[C@@H](O)C[C@@]21C
inactive: [1] | [2] | [7]
active: [3] 9.27 µM | [4] 29.3 µM | [10] 18.5 µM
